Screen size: about 10,000 compounds; about 5,600 (56%) were called active. The set was probably picked from earlier hits. A selection follows. Values without a mark were called inactive. Rule as the data show it: active = inhibition above about 40%; inactive = the rest.
Target: Protein Mdm4 (Homo sapiens) + E3 ubiquitin-protein ligase Mdm2 (Homo sapiens) (UniProt O15151+Q00987)
Assay: inhibition of human Mdm2/MdmX pairing – luminescence, single concentration, confirmation (AID 489028)
Settings: Mdm2-MdmX binding, luminescent assay; at 8 µM; hits give high values

Chain of Protein Mdm4 (Homo sapiens) + E3 ubiquitin-protein ligase Mdm2 (Homo sapiens) (O15151 whole entry, looked up): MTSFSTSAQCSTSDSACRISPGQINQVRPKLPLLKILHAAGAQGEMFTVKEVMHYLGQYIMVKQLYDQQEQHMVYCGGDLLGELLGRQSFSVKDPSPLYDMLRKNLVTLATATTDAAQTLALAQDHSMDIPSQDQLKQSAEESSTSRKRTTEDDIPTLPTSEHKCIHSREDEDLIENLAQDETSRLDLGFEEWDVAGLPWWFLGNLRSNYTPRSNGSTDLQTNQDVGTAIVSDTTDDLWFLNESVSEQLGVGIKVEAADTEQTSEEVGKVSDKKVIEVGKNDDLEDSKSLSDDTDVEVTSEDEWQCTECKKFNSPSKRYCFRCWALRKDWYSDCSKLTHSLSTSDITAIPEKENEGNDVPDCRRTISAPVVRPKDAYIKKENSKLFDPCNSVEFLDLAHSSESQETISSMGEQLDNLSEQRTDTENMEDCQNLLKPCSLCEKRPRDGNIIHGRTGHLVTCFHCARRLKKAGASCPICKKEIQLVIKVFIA
Chain of Protein Mdm4 (Homo sapiens) + E3 ubiquitin-protein ligase Mdm2 (Homo sapiens) (Q00987 whole entry, looked up): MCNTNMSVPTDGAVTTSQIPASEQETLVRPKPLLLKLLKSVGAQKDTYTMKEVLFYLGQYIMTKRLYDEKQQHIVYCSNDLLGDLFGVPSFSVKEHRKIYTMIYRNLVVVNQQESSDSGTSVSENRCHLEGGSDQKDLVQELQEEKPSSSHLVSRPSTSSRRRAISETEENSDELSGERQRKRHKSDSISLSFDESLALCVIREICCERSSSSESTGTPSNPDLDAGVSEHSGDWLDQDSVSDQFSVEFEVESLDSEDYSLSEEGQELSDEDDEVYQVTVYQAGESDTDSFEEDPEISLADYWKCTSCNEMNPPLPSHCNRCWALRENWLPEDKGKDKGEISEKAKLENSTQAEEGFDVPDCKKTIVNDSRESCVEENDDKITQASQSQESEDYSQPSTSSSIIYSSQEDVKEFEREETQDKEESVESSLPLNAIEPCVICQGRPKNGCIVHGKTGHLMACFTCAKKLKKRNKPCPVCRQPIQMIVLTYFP

SMILES | inhibition
CCN(CCCNC(=O)CSc1cc(=O)n(C)c2cc(Cl)ccc12)Cc1ccccc1 | 19.6%
C=CCC[C@@H](Cc1ccc(F)cc1)C(=O)OC[C@H](Cc1c[nH]c2ccccc12)NC(=O)[C@@H](CC=C)CC(=O)N(CCO)Cc1ccccc1 | 21.8%
O=C(NC(=S)Nc1ccc2oc(=O)ccc2c1)c1ccc(-c2cccc(Cl)c2Cl)o1 | 34.5%
N/C(=N\OC(=O)c1ccc2c(c1)OCO2)c1ccc(Br)cc1 | 40.2% (active)
O=C(CCn1c(=S)[nH]c2cc3c(cc2c1=O)OCO3)NCc1ccc(Cl)cc1 | 5.65%
CC(C)c1ccccc1OCC(O)CN(CC(O)COc1cccc2ccccc12)C(C)C (stereo not drawn) | 29.8%
COc1cccc(CNCCc2c[nH]c3ccccc23)c1OCc1ccccc1F | 45.4% (active)
N#Cc1cccc(NC(=O)COC(=O)c2ccccc2C(=O)c2ccc(Cl)c([N+](=O)[O-])c2)c1 | 98.9% (active)
Cc1cc(C(=O)COC(=O)CNC(=O)c2ccc(F)cc2)c(C)n1Cc1ccco1 | 72.7% (active)
O=C(Cc1ccc(Cl)c(Cl)c1)Nc1ccc(SC(F)F)cc1 | -2.4%
COc1ccc(-c2cn[nH]c2-c2ccc(OC)cc2)cc1 | 63% (active)
COc1ccc(/C=C/C(=O)Nc2ccc(C34CC5CC(CC(O)(C5)C3)C4)cc2)cc1OC | 36.9%
Cc1cc(C(=O)CCl)c(C)n1CC1COc2ccccc2O1 (stereo not drawn) | 15.6%
COc1ccccc1N(CC(=O)N/N=C(\C)c1ccccc1O)S(=O)(=O)c1ccc(C)cc1 | 60.6% (active)
O=C1[C@H]2[C@@H](c3ccc(F)cc3)N3C(=O)N(c4ccc(C(F)(F)F)cc4)C(=O)[C@@]3(Cc3ccccc3)[C@H]2C(=O)N1C1CCCCC1 | 100% (active)
CCCOc1ccccc1C1CC(=O)Nc2cc3c(cc21)OCO3 (stereo not drawn) | 61.9% (active)
Oc1c(CN2CCN(c3ccc(F)cc3)CC2)cc(Cl)c2cccnc12 | 85.5% (active)
COc1ccc(CNc2nc(NCc3ccc(OC)cc3)c3ncn(C4CCCC4)c3n2)cc1 | 45.4% (active)
CCOc1ccc(C2c3[nH]c4ccccc4c3CCN2Cc2cccn2-c2ncccn2)cc1 (stereo not drawn) | 32.3%
CC1(C)CC(N2CCN(C(c3ccccc3)c3ccccc3)CC2)=CC(=[N+]2CCCCC2)C1 | 89.8% (active)
COc1cccc2sc(NNC(=O)c3nc4ccccc4s3)nc12 | 45.7% (active)
CCOC(=O)/C(=C\c1ccc([N+](=O)[O-])cc1)C(=O)c1cc(C(C)=O)c(Nc2ccccc2)s1 | 99.6% (active)

SMILES | inhibition
Cc1cc(CNC(=O)c2cccc([N+](=O)[O-])c2)c2ccccc2n1 | 58.7% (active)
CC(C)=CC(=O)Nc1nnc(-c2ccc(F)cc2)s1 | -17.9%
COc1ccccc1/C=N\Nc1cc(C)nc(-n2nc(C)cc2C)n1 | 31.1%
O=C(c1ccc(Cl)cc1)N1N=C(c2ccccn2)CC1(O)C(F)(F)F (stereo not drawn) | 15.9%
COc1ccc(CNC(=O)C(c2ccc(O)cc2)N(Cc2ccco2)C(=O)c2snc(C(N)=O)c2N)cc1 (stereo not drawn) | 45% (active)
O=C(NCCN1CCOCC1)c1ccc(/C=C2\Sc3ccccc3N(Cc3ccc(F)cc3)C2=O)cc1 | 11.8%
COc1cccc(-c2nnc(NC(=O)c3ccc(S(=O)(=O)N(CC(C)C)CC(C)C)cc3)o2)c1 | 52.3% (active)
C=CCn1c(SCc2c(C)noc2C)nc2sc3c(c2c1=O)CCC(C)C3 (stereo not drawn) | 57.9% (active)
COc1cc(/C=C2\Oc3ccc(C#Cc4ccc(O)cc4)cc3C2=O)cc(OC)c1 | 33.2%
Oc1c(CN2CCCC2)cc(COCc2ccccc2)c2cccnc12 | 66% (active)
Cc1cccc(N(C)C(=O)c2cc3c(=O)[nH]c4ccc(C)cc4c3s2)c1 | 73.5% (active)
NS(=O)(=O)c1ccc(N=Nc2c(O)[nH]c3ccc(Br)cc23)cc1 | 42.6% (active)
CNC[C@H](CC1CCCCC1)NC[C@H](NCCC1CCCC1)[C@H](C)O | 77% (active)
Nc1nc(CC(=O)CSc2ccc(Cl)cc2)nc(Nc2ccc(F)cc2)n1 | 71% (active)
Cc1ccc(C(=O)N/C(=C/c2ccc(-c3cccc([N+](=O)[O-])c3)o2)C(=O)NCCCN(C)C)cc1 | 49.5% (active)
CCOc1ccc(C(C)=O)cc1COC(=O)c1cnc(Cl)c(Cl)c1 | 19%
Oc1c(Br)cccc1/C=N/Nc1c(F)c(F)c(F)c(F)c1F | 58.2% (active)
Cc1cc(C)nc(S/C=C/C(=O)c2ccccc2)n1 | 32.4%
c1ccc2c(c1)C(=NC1CCCCC1)NC2=NC1CCCCC1 | 53.5% (active)
CCOc1ccc(-n2c(O)c(/C=N/Nc3nc(C)cc(C)n3)c3ccccc3c2=O)cc1 | 35.1%
CC1=CC(C)(C)Nc2ccc(OC(=O)CN3C(=O)C4CCCCC4C3=O)cc21 (stereo not drawn) | 9.75%
O=C(Nc1cccc(-c2cccc(Cl)c2)c1)C1CCN(C2CCC2)CC1 | 31.5%

SMILES | inhibition
O=C1NC[C@@H](c2ccccc2)OC(=O)[C@H](Cc2ccc(F)cc2)CC/C=C/C[C@H]1CC(=O)N(CCO)Cc1ccccc1 | 54.5% (active)
C=CCN(CC=C)S(=O)(=O)c1ccc(C(=O)Nc2nc3c(s2)CCc2ccccc2-3)cc1 | 24.2%
COc1cccc2sc(N(CCCN(C)C)C(=O)C(c3ccccc3)c3ccccc3)nc12 | 86.2% (active)
CC[C@]1(C(=O)OC)[C@H]2C(=O)N(Cc3ccccc3)C(=O)[C@H]2[C@H]2CN=C(SCc3ccc(C#N)cc3)N21 | 98.8% (active)
CN1CCN(c2ccccc2NC(=O)COc2ccc(C3CCCCC3)cc2)CC1 | 20%
COc1ccc(-c2nc(-c3ccccc3)no2)c(OC)c1 | 50.4% (active)
COC(=O)c1ccc(NC(=O)c2cc(Cl)ccc2OC)cc1 | 3.8%
CCOC(=O)C1=C(NC(=S)NC(=O)c2ccccc2)c2ccccc2CC1(C)C | 28.8%
COc1ccc2cc1Oc1ccc(cc1)C[C@H]1c3cc(c(OC)cc3CCN1C)Oc1c(O)c(OC)cc3c1[C@H](C2)N(C)CC3 | 100% (active)
O=C(NCc1ccccc1)C1=C[C@@H](C2CCCCC2)C[C@@H](OCc2ccc(CO)cc2)O1 | 32.2%
O=[N+]([O-])c1ccc(Oc2ccc(F)cc2Br)c2ccncc12 | 53.5% (active)
O=C(Nc1ccc(C(=O)N2CCOCC2)cc1)Nc1cccc(C(F)(F)F)c1 | 70.3% (active)
COC(=O)c1cc(NC(=O)c2nn(C)c(=O)c3ccccc23)cc(C(=O)OC)c1 | 3.8%
CCc1nc2sc3c(Cl)ncnc3c2c2c1CCCC2 | 14.9%
CCc1ccc(N(CC)c2ncnc3nc[nH]c23)cc1 | 52.4% (active)
Cc1ccc(C(=O)Nc2sc(Cc3ccc4c(c3)OCO4)c(C)c2C(N)=O)cc1 | 40%
CCCCCCCCn1c2c(c(=N)c3c1CCC3)CCCC2 | 91.8% (active)
Cc1cc2cc3c(cc2nc1SCC(=O)Nc1c(C)cccc1C)CCC3 | 43.1% (active)
c1ccc(C2CCC(N3CCC(N4CCCCC4)CC3)CC2)cc1 (stereo not drawn) | 86.5% (active)
N#CCC(=O)N/N=C/c1cn(Cc2ccc3ccccc3c2)c2ccccc12 | 23.6%
C=C(C)C(=O)O[C@H]1C/C(C)=C\C(=O)/C=C(\C)[C@H](O)[C@@H]2OC(=O)C(=C)[C@@H]21 | 56.6% (active)
CCN(CC)c1ccc(/C=N/Nc2nc(C)cc(C)n2)c(O)c1 | 53% (active)

SMILES | inhibition
Cc1cccc(Nc2nc3c(S(=O)(=O)c4ccccc4)nnn3c3ccccc23)c1C | 48.2% (active)
O=C(/C=C/c1ccc(OCc2c(F)cccc2Cl)cc1)N1CCOCC1 | 66.7% (active)
CC(C)c1cc(C(=O)N/N=C/C(Br)=C/c2ccccc2)n[nH]1 | 35.2%
CCCc1nc2c(c(=O)c3ccccc3n2C)c(=O)n1C1CCCCCC1 | 87.2% (active)
Brc1ccc2ncnc(NCc3cccnc3)c2c1 | 68.7% (active)
O=C(CCCN1C(=O)/C(=C/c2ccco2)SC1=S)Nc1ccccc1 | 70.8% (active)
CCCCNc1c(-c2cccc(Sc3ccc(OC)cc3)c2)nc2ccccn12 | -9.4%
CCCC(=O)Nc1nc2ccc(NC(=O)c3cccnc3)cc2s1 | 48.4% (active)
COc1ccc(C2=Nn3c(nnc3-c3ccccc3OC)SC2)cc1OC1CCCC1 | 73.4% (active)
O=C(/C=C/c1ccc(Cl)c([N+](=O)[O-])c1)c1ccc(O)cc1 | 85.4% (active)
Cc1nnnn1/C(=C\c1ccccc1)C(=O)OCC(=O)N1CC2(C)CC1CC(C)(C)C2 (stereo not drawn) | 47.9% (active)
COc1ccc(OC)c(C2C3=C(N=c4s/c(=C\c5cccc(O)c5)c(=O)n42)c2ccccc2CC3)c1 (stereo not drawn) | 28.1%
Oc1ccc(/C=N/Nc2nc(-c3ccccc3F)nc3ccccc23)c(O)c1 | 54.6% (active)
CC1CCN(C(=O)c2ccc(S(=O)(=O)Cc3cc(F)ccc3F)c([N+](=O)[O-])c2)CC1 | 64% (active)
CCn1cc(CN2CCC(C(=O)Nc3cccc(-c4cccc(Cl)c4)c3)CC2)cn1 | 31.9%
COc1cc(NC(=O)c2ccccc2NS(=O)(=O)c2ccc(Cl)s2)cc(OC)c1 | 76.4% (active)
O=C(CN1C(=O)c2ccccc2S1(=O)=O)N1CCc2ccccc21 | 53% (active)
CC(C)Oc1c(Br)cc(Br)cc1/C=N/NC(N)=S | 15.2%
Oc1ccccc1N1CCN(c2ncnc3sc(-c4ccccc4)cc23)CC1 | 58% (active)
CN1CCN(C2Cc3ccc(Cl)cc3Sc3ccc(F)cc32)CC1 (stereo not drawn) | 27.8%
CN(C)CCCN(C(=O)c1ccc(S(=O)(=O)N2CCCc3ccccc32)cc1)c1nc2ccc(F)cc2s1 | 29.9%
O=C(NC(Nc1nc2ccc([N+](=O)[O-])cc2s1)(C(F)(F)F)C(F)(F)F)c1ccccc1 | 98.5% (active)

SMILES | inhibition
COc1cc2[nH]c(=S)n(Cc3ccc(F)cc3)c(=O)c2cc1OC | 15.8%
O=C(/C=C/c1ccc(Cl)c([N+](=O)[O-])c1)c1cccnc1 | 66.7% (active)
CCn1cc(CN2CCC(C(=O)Nc3cccc(-c4cccc(Cl)c4)c3)CC2)c(C)n1 | 48% (active)
Cc1ccccc1C(=O)N1CCN(c2ccc(NC(=O)c3cccs3)cc2)CC1 | 48.6% (active)
O=C(CCl)Nc1cccc(CP(=O)(c2ccccc2)c2ccccc2)c1 | 93.8% (active)
COc1ccc(NC(=O)/C(Cl)=C(/Cl)S(=O)Cc2ccc(C)cc2)cn1 (stereo not drawn) | 99.5% (active)
O=C(CCCN1C(=O)/C(=C/c2cccs2)SC1=S)Nc1ccc(O)cc1 | 61.5% (active)
COc1cc2c(cc1OC)C(C)N(S(=O)(=O)c1cnc(Cl)c(Cl)c1)CC2 (stereo not drawn) | 58.1% (active)
CCNC(=O)c1c(O)c2cccc3c2n(c1=O)CC3 | 75.1% (active)
CSc1nnc(NC(=O)c2nc(S(=O)(=O)Cc3ccc(C)cc3)ncc2Cl)s1 | 99% (active)
CCCCCCCCCCOC(=O)Cn1c(COc2cccc(OC)c2)[n+](C)c2ccccc21 | 53% (active)
OCCCNc1nccc(-c2cc(Nc3cccc(Cl)c3)ncn2)n1 | 99.8% (active)
CCOC(=O)Nc1ccc2c(c1)N(C(=O)CCCl)c1ccccc1[S@]2=O | 41.2% (active)
CC(NC(=O)c1ccc(N2CCNCC2)c([N+](=O)[O-])c1)C12CC3CC(CC(C3)C1)C2 (stereo not drawn) | 73% (active)
O=C1NC(Nc2nc3ccccc3s2)(C(F)(F)F)C(=O)N1C1CCCCC1 (stereo not drawn) | 62.5% (active)
CCN(CC)CCC(c1cc(OC)c(OC)c(OC)c1)c1c(OC)cc(OC)c2c(-c3ccccc3)cc(=O)oc12 (stereo not drawn) | 27.6%
COc1ccc(CC(=O)N/N=C(\C)c2ccccn2)cc1 | 14.6%
Cn1cc([N+](=O)[O-])c(C(=O)Nc2cnn(Cc3ccc(F)cc3)c2)n1 | 57.5% (active)
Cc1cc(C)c2[nH]c(=O)c(CN(Cc3ccccc3)C(=S)NCCCN(C)C)cc2c1 | 37%
CCCC[C@@H]1CN=C(N)N1CCc1cc(C(F)(F)F)cc(C(F)(F)F)c1 | 32.2%
